In PubChem BioAssay:
Values joined by “and” are separate entries in the source; they are usually repeats but may differ in a detail not shown here. Equal values may be shown once. Active and inactive are the calls of the source.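 Rule for the calls, unless noted: active = compounds that lower viability of the colon cancer cells in the luminescence readout, with no numeric limit stated; inactive = the rest.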

Experiments:
[1] = hESC survival regulators, cell-based (AID 493140; call rule not given here;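 note: cells exposed to compounds for four days before counting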); details: human embryonic stem cell survival screen; stronger effect = higher value
[2] = stimulators of insulin release from INS-1E, primary screen, cell-based, 5 mM glucose, NPC library (AID 1117329;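 active = compound raises insulin release from rat beta cells at 5 mM glucose, no numeric limit stated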); details: rat INS-1E insulin secretion, at 10 µM, stronger effect = higher value
[3] = growth inhibition of GSK3B-pretreated HCT116 cells – cell-based, CellTiter-Glo, 0.2 to 20 µM (AID 1117336;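 active = compounds lowering colon cancer cell viability after pretreatment blocking the GSK3B kinase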); details: HCT116 viability after GSK3B inhibitor, at 20 µM, stronger effect = higher value
[4] = inhibition of endothelial tube formation, primary screen, imaging, VEGF stimulated, CD31 staining, tube area, NPC library (AID 1117340;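 active = compound that reduces growth-factor-driven endothelial tube area in a mixed cell culture, no cutoff stated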); details: VEGF-stimulated ADSC/ECFC co-culture, at 10 µM, stronger effect = higher value
[5] = glucagon-like peptide 1 release enhancers, primary assay, NCI-H716 cell line, NPC library (AID 1117341;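 active = compound raises GLP1 secretion from the human gut endocrine cells, with no numeric limit stated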); details: NCI-H716 cells, at 10 µM, stronger effect = higher value
[6] = HCT116 colon cancer cell growth inhibition, primary screen, CellTiter-Glo luminescence, NPC library (AID 1117342;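 active = compounds that lower survival of HCT116 colon cancer cells in the luminescence readout, no numeric limit stated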); details: at 20 µM (top of the series)
[7] = CellTiter-Glo luminescent readout of SW480 viability loss, NPC library primary (AID 1117343); details: CellTiter-Glo luminescence; at 20 µM (top of the series) unless noted
[8] = decreased DLD-1 cellular survival, CellTiter-Glo luminescent readout, NPC compound collection, primary HTS (AID 1117346;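 active = compounds that lower survival of DLD-1 colon cancer cells in the luminescence readout, no cutoff given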); details: DLD-1 viability, CellTiter-Glo luminescence; at 20 µM (top of the series)
[9] = target: 6-phosphogluconate dehydrogenase, decarboxylating (Homo sapiens) (UniProt P52209); assay: 6PGD enzyme inhibitors, primary screen, biochemical, human, recombinant enzyme, NADPH absorbance (AID 1159550;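 active = at least 20% inhibition of 6-phosphogluconate dehydrogenase activity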); details: recombinant 6PGD, NADPH absorbance 341 nm; at 10 µM; stronger effect = higher value
Sequence of 6-phosphogluconate dehydrogenase, decarboxylating (Homo sapiens) (P52209 whole entry, looked up): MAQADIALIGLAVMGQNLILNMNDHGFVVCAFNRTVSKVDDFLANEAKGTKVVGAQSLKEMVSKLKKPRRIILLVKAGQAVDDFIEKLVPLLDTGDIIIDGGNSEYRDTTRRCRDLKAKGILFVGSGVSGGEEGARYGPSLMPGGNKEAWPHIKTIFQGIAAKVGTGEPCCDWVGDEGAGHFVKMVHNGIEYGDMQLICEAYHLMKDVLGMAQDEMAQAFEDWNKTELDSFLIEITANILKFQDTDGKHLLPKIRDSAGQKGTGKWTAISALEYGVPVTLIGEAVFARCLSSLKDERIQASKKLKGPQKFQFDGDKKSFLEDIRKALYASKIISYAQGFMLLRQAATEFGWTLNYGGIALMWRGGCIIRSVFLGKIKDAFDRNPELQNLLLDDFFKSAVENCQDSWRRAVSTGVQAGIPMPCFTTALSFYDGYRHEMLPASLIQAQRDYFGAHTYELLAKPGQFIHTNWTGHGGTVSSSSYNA

[10] = differential killing of epithelial or mesenchymal cells, primary screen, imaging, PC-3E GFP, TEM4-18 mCherry, co-culture (AID 1345086;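 active = compounds killing one labelled cell type while sparing the other, by normalised counts and ratio limits, not self-fluorescent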;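 for all read-outs here: cells exposed to compound for 72 h before imaging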;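 for red/green cell ratio (normalised): normalised mesenchymal count divided by normalised epithelial count so high means epithelial killing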); details: imaging cell counts, at 1 µM; for red/green cell ratio (normalised): actives lie on both sides, counts scaled to control wells, 1 = unselective
[11] = target: NAD(+) hydrolase SARM1 (Homo sapiens) (UniProt Q6SZW1); assay: SARM1 TIR NADase inhibitors, cell lysate, NAD-Glo luminescence (AID 1508614;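 active = compound whose remaining NAD level is above about 45 nM, limit read from the data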;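 note: higher remaining NAD means stronger inhibition of SARM1 NADase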); details: SAM-TIR HEK293T lysate NADase, at 1 µM, stronger effect = higher value
Sequence of NAD(+) hydrolase SARM1 (Homo sapiens) (Q6SZW1 whole entry, looked up, the tested form may be a part): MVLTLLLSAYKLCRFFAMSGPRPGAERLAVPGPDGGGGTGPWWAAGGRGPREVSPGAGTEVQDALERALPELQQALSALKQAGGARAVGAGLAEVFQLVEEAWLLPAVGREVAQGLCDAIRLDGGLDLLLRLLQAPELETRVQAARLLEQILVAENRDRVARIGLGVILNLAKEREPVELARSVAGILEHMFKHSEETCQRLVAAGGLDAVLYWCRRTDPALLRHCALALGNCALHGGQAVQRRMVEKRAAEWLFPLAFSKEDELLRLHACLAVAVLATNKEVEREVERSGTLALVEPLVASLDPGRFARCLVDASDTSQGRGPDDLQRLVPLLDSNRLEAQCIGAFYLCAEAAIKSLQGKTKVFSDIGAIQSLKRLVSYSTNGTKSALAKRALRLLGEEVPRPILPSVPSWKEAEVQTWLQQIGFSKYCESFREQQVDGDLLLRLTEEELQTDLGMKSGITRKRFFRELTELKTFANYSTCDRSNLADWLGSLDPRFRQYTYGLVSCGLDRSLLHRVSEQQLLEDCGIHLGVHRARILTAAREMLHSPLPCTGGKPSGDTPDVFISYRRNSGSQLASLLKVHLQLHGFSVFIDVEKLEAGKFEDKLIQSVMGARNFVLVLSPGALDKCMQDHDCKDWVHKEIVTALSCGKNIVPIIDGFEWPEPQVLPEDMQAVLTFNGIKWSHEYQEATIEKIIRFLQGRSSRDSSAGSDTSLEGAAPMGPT

[12] = target: Mitogen-activated protein kinase 7 (Homo sapiens) (UniProt Q13164); assay: ERK5 transactivation activators in reporter cells, primary screen, cell-based, HTS (AID 1508626;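 active = luciferase signal above three times the same-plate solvent-only control wells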;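 note: luciferase driven by Gal4-ERK5 fusion binding five Gal4 sites before minimal TATA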); details: HeLa Gal4-ERK5 transactivation, 18 h, at 5 µM, stronger effect = higher value
Sequence of Mitogen-activated protein kinase 7 (Homo sapiens) (Q13164 whole entry, looked up, the tested form may be a part): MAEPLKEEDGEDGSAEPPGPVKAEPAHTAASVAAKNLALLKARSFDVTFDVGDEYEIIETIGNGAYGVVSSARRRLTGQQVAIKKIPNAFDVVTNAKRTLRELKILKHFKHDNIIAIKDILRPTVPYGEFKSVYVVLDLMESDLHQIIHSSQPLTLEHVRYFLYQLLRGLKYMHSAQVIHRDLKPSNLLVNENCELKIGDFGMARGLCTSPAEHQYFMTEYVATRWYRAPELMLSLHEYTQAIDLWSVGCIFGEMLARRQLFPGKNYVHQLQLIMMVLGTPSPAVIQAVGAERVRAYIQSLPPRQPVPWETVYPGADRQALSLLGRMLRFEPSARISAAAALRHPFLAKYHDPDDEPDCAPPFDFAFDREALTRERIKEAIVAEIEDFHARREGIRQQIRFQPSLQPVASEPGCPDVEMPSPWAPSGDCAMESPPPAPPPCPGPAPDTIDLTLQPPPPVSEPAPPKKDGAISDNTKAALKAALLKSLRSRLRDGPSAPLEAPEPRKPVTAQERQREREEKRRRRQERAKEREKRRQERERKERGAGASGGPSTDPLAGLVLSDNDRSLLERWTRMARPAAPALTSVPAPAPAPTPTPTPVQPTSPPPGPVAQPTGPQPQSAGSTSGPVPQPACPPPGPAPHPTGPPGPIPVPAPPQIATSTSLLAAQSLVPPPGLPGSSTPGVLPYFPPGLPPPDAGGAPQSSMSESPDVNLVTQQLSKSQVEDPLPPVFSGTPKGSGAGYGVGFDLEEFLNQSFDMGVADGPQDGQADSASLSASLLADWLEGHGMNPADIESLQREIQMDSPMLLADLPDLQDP

[13] = LFS_MB_P medulloblastoma growth inhibition, cell-based, chromothripsis tumors, cisplatin or BGB combos (AID 1671449; in the data active = inhibition above about 80%;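 note: cells exposed for 96 hours; 0% = vehicle DMSO and 100% = killing by high DMSO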); details: LFS_MB_P medulloblastoma cells
[14] = HDN33 neuroblastoma growth inhibition, cell-based, chromothripsis tumors, cisplatin or BGB combos (AID 1671450; in the data active = inhibition above about 80%;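 note: cells exposed to compound for four days; 0% = vehicle DMSO and 100% = cell killing by high DMSO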); details: HDN33 neuroblastoma cells, stronger effect = higher value
[15] = ICB984 medulloblastoma cell growth inhibition, synergistic combos for chromothripsis tumors, cisplatin or BGB combos (AID 1671451; call rule not given here;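 note: cells exposed for 96 hours before readout; 0% = vehicle DMSO and 100% = killing by high DMSO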); details: ICB984 medulloblastoma cells, drug combinations, stronger effect = higher value
[16] = stimulators of nuclear beta-catenin in C2C12, primary screen, imaging, WNT3A-conditioned medium, mouse C2C12, NPC library (AID 1117326; in the data active = nuclear beta-catenin stimulation mostly above about 4.2%, no sharp cut-off; inactive = mostly below about 10%); details: stronger effect = higher value
[17] = survival rescue of mitochondrial mutant cells in low glucose, primary screen, MELAS cybrids, Rieske KO mouse fibroblasts, CellTiter-Glo (AID 1508586;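 active = mean z-score across replicates of 1.96 or higher in either the MELAS or the Rieske mutant cell line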;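 note: z relative to plate mean and SD of compound and empty wells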)
[18] = viability rescue of complex I mutant cybrids, primary screen, cell-based, galactose medium, ATP luminescence (AID 1645843;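 active = z-score of at least 1.8 in each of two replicates, scored against plate mean and spread of sample wells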;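 note: positive z means more ATP and so rescue of galactose-driven cybrid death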); details: complex I mutant cybrid cells, 72 h, stronger effect = higher value
[19] = measured here: epithelial PC-3E GFP cell survival
[20] = measured here: mesenchymal TEM4-18 mCherry cell survival

SMILES: CCn1cc(C(=O)O)c(=O)c2ccc(C)nc21
- survival [1]: 18 (inactive)
- insulin secretion stimulation [2]: -1.7% (inactive)
- viability decrease [3]: 10.1% (inactive)
- tube area decrease [4]: 2% (inactive)
- GLP1 secretion stimulation [5]: 3.3% (inactive)
- inhibition of viability [6]: 10.9% (inactive)
- viability decrease (inhibition) [7]: 30.9% (inactive)
- viability decrease (inhibition) [8]: -0.43% (inactive)
- inhibition [9]: -7.36% (inactive)
- red/green cell ratio (normalised) [10]: 0.88 (inactive)
- normalised cell number [10, 19]: 1.09
- normalised cell number [10, 20]: 0.97
- remaining NAD [11]: 10 nM (inactive)
- luciferase signal [12]: 44 AU (inactive)
- inhibition ([13]; at 0.5 µM, stronger effect = higher value): -12.4% (inactive) and -25.4% (inactive)
- inhibition ([13]; measured here: combination with BGB IC20, at 0.005 µM): -22.2% and -24.5%
- inhibition ([13]; measured here: combination with BGB IC40, at 0.005 µM): 11.9% and -5.77%
- inhibition ([13]; measured here: combination with BGB IC40, at 0.05 µM): 1.93% and -7.94%
- inhibition ([13]; measured here: combination with cisplatin, at 0.5 µM, stronger effect = higher value): -11.7% and -31.6%
- inhibition ([13]; measured here: combination with cisplatin, at 5 µM, stronger effect = higher value): -6.26% and -18.6%
- inhibition ([14]; BGB combo, at 5 µM): -4.41% and 16.2%
- inhibition ([14]; at 0.5 µM): 3.94% (inactive) and 4.3% (inactive)
- inhibition ([14]; cisplatin combo, at 5 µM): -15% and -2.27%
- inhibition ([14]; measured here: with BGB IC20 combination, at 0.5 µM): -7.56% and 11.7%
- inhibition ([14]; measured here: with cisplatin IC20 combination, at 0.5 µM): 7.18% and 9.4%
- inhibition ([14]; single agent, at 5 µM): 11.6% and -22.5%
- inhibition ([15]; BGB IC20 combo, at 0.005 µM): 7.03% and -21.5%
- inhibition ([15]; BGB IC40 combo, at 0.005 µM): -26.9% and -29.6%
- inhibition ([15]; BGB IC40 combo, at 0.05 µM): -0.123% and -9.89%
- inhibition ([15]; at 0.5 µM): -22.6% (inactive) and -21.9% (inactive)
- inhibition ([15]; cisplatin combo, at 0.05 µM): -0.123% and -9.89%
- inhibition ([15]; cisplatin combo, at 0.5 µM): -52.2% and -39.7%
- inhibition ([15]; cisplatin combo, at 5 µM): -11.7% and -29.5%
- inhibition ([15]; measured here: 5 uM single agent, at 5 µM): -3.29% and -15.7%

SMILES: CCN(CC)CC(=O)Nc1c(C)cc(C)cc1C
- insulin secretion stimulation [2]: -0.3% (inactive)
- viability decrease [3]: -7.6% (inactive)
- tube area decrease [4]: 7.2% (inactive)
- GLP1 secretion stimulation [5]: -3.6% (inactive)
- inhibition of viability [6]: 4.6% (inactive)
- viability decrease (inhibition) [7]: 6% (inactive)
- viability decrease (inhibition) [8]: -2% (active)

SMILES: Cc1cc(-n2nc3ccc(Cl)cc3n2)c(O)c(C(C)(C)C)c1
- nuclear beta-catenin stimulation ([16]; at 10 µM): 3.3% (inactive)
- nuclear beta-catenin stimulation ([16]; stimulation, at 2 µM): 10.1%
- viability decrease [3]: 29.7% (inactive)
- inhibition of viability [6]: 22.8% (inactive)
- viability decrease (inhibition) [7]: 1.3% (inactive)
- viability decrease (inhibition) [8]: 8% (inactive)

SMILES: C[C@@H](c1ncncc1F)C(O)(Cn1cncn1)c1ccc(F)cc1F (some centres not stated)
- insulin secretion stimulation [2]: 3.8% (inactive)
- viability decrease [3]: -3.3% (inactive)
- tube area decrease [4]: -5.2% (inactive)
- GLP1 secretion stimulation [5]: -0.7% (inactive)
- inhibition of viability [6]: 11.9% (inactive)
- viability decrease (inhibition) [7]: 4.6% (inactive)
- viability decrease (inhibition) [8]: -4.3% (inactive)

SMILES: CC(C)(C)NCC(O)c1ccc(O)c(CO)c1 (configuration not stated)
- survival [1]: 26.5 (inactive)
- insulin secretion stimulation [2]: 1.1% (inactive)
- viability decrease [3]: -1.7% (inactive)
- tube area decrease [4]: -7.8% (inactive)
- GLP1 secretion stimulation [5]: -1.8% (inactive)
- inhibition of viability [6]: -1.7% (active)
- viability decrease (inhibition) [7]: -5.2% (inactive)
- viability decrease (inhibition) [8]: -10% (inactive)
- inhibition [9]: 0.167% (inactive)
- red/green cell ratio (normalised) [10]: 0.85 (inactive)
- normalised cell number [10, 19]: 1.18
- normalised cell number [10, 20]: 1
- z-score ([17]; MELAS cybrid survival, CellTiter-Glo 48 h, stronger effect = higher value): 0.679 (inactive) and -0.995 (inactive)
- z-score ([17]; Rieske KO mouse fibroblast survival, CellTiter-Glo 72 h): 0.164 and -0.427
- remaining NAD [11]: 10 nM (inactive)
- luciferase signal [12]: 32 AU (inactive)
- z-score [18]: 0.105 (inactive) and 0.825 (inactive) and 0.82 (inactive)

SMILES: COCCOCC(OC)OC
- nuclear beta-catenin stimulation ([16]; at 10 µM): 1.2% (inactive)
- nuclear beta-catenin stimulation ([16]; stimulation, at 2 µM): 10.8%
- viability decrease [3]: 0.6% (inactive)
- inhibition of viability [6]: 12.5% (inactive)
- viability decrease (inhibition) [7]: -8.8% (inactive)
- viability decrease (inhibition) [8]: 6.9% (inactive)
